MARV entry inh – Marburg virus entry inhibition; Marburg virus pseudotyped entry inhibition, cell reporter; Potency, µM (series often up to 37.8 µM), without a hit: at the highest dose activity change, negative = inhibition, most hits filed as inhibitors; 1.8% of 300,000 active; calls by dose curve; tested in HEK293 cells; also: potency is read from the fitted curve at half-maximal effect; % is scaled to controls: 0 for no effect and ±100 for the full control effect
Vaccinia Venus – vaccinia inhibition (Venus reporter); Vaccinia virus Venus reporter expression, fluorescence; Potency, µM (doses to about 36.5 µM), without a hit: at the highest dose activity change, negative = inhibition, most hits filed as inhibitors; 0.46% of 330,000 active; AID 720580; calls by dose curve; tested in A549 cells; also: potency is read from the fitted curve at half-maximal effect; % is scaled to controls: 0 for no effect and ±100 for the full control effect; nearly all actives have a fitted effect of over 30% in size
LASV entry inh – Lassa virus entry inhibition; Potency, µM (highest dose often 37.9 µM), for inactives: at the top dose activity change, negative = inhibition, hits mostly inhibitors; Lassa virus pseudotype entry inhibition, cell reporter; 1.2% of 300,000 active; calls by dose curve; tested in HEK293 cells; also: potency is read from the fitted curve at half-maximal effect; % is scaled to controls: 0 for no effect and ±100 for the full control effect; nearly all actives have a fitted effect of over 50% in size
Cycloheximide cs – affects cycloheximide protein synthesis inhibition readout, counter-screen | cell reporter, cycloheximide protein synthesis inhibition counterscreen | max response, % | 12% of 300,000 active; in the data active = max response mostly above about 13%, no sharp cut-off; inactive = mostly below about 14%; also: read at 38.3 µM for the half of the compounds with a filed dose; 0% is about no effect
Shiga inhibitor – inhibitors of Shiga toxin in Vero cells; Vero cells, Shiga toxin protein synthesis inhibition reporter; inhibition, % at 38.7 µM; 9.2% of 290,000 active; in the data active = inhibition mostly above about 28%, no sharp cut-off; inactive = mostly below about 43%; also: 0% is about no effect
Vaccinia mCherry – inhibitors of vaccinia virus infection (mCherry reporter signal) | Vaccinia virus mCherry reporter infection, fluorescence | Potency, µM (series often up to 36.5 µM), inactives show at the highest dose activity change, negative = inhibition, actives largely listed as inhibitors | 0.63% of 310,000 active | AID 720579; calls by dose curve; tested in A549 cells; also: potency is read from the fitted curve at half-maximal effect; % is scaled to controls: 0 for no effect and ±100 for the full control effect; nearly all actives have a fitted effect of over 35% in size
An asterisk follows results filed as active; i = inactive; ? = inconclusive; / = not tested or not shown; [ ] = another dose, or the depositor's remark. Only a selection was taken, and hits are over-represented in it overall.

SMILES	MARV entry inh	Vaccinia Venus	LASV entry inh	Cycloheximide cs	Shiga inhibitor	Vaccinia mCherry
Cn1nc(C(=O)Nc2ccc(S(=O)(=O)N3CCCCC3)cc2)c2ccccc2c1=O	?	-14%	-20%	9	-8	i
Cc1ccc(CNC(=O)C2CCCN(c3nn4cc(-c5ccc(C)cc5)nc4s3)C2)cc1 (stereo not given)	/	-10%	?	/	/	-9%
Cc1ccc(C(=O)OCc2cc3ccccc3[nH]c2=O)cc1	12%	-28%	-13%	-3	-3	-26%
COC(=O)c1ccccc1NC(=O)Cn1cnc([N+](=O)[O-])c1	/	/	/	-2	-5	/
Cc1cc(C)nc(N(C#N)CCOc2ccc(Cl)cc2)n1	?	-23%	?	16*	39*	-24%[1.46 µM]
COc1ccc(CCNC(=O)Cc2c(C)c3cc4c(C(C)(C)C)coc4c(C)c3oc2=O)cc1	-1%[46.1 µM]	-4%	?	/	/	-9%
CCCCn1c(N)c(N(CCOC)C(=O)CCS(=O)(=O)c2ccc(Cl)cc2)c(=O)[nH]c1=O	6%	-16%	1%	/	/	i
O=c1[nH][nH]c(=O)n1-c1ccccc1	?	-21%	20%[46.1 µM]	-3	9	i
CC(C)C(=O)Nc1ccc(NC(=O)c2cccc(F)c2)cn1	2%[46.1 µM]	-9%	7%	22*	76*	i
Cc1cc(C)c(Cn2c3ccccc3c3cnn(CC(=O)NCc4ccc(Cl)cc4)c(=O)c32)c(C)c1	19%[46.1 µM]	?	23%[46.1 µM]	/	/	?
CCN(CC)c1ccc2cc(C=O)c(=O)oc2c1	-6%	-8%	10%	24*	41	-6%
COc1ccc(-c2nc3c(c(SCC(=O)Nc4ccccc4F)n2)Cc2cc(C)ccc2O3)cc1	1%[46.1 µM]	-8%	6%[46.1 µM]	/	/	-7%
CCCc1cc(NCc2ccccn2)n2nc(C)c(-c3ccccc3)c2n1	?	-26%	?	-1	2	-26%
O=C(O)Cc1ccc(NC(=O)c2cccc(NC(=O)c3ccco3)c2)cc1	-7%[46.1 µM]	-4%	7%[46.1 µM]	9	13	-15%
Cc1cc(-c2nnc(CCC(=O)N(C)Cc3cccc4ccccc34)o2)no1	29%[46.1 µM]	-15%	-2%[46.1 µM]	20*	63*	-8%
CCOC(=O)c1c(C)c(/C=N/Nc2ccccc2)n(C)c1C	14%[46.1 µM]	-1%	-3%	13*	30	-8%
Fc1ccc(/C=N/Nc2cc(N3CCOCC3)ncn2)cc1	?	1%	?	9	-4	-5%
CN(C(=O)COC(=O)c1ccccc1C(=O)N(C)c1ccccc1)c1ccccc1	5%[46.1 µM]	-11%	?	4	25	-9%
COc1cc(/C=N/NC(=O)CN(Cc2ccco2)S(=O)(=O)c2ccccc2)ccc1O	7%	-9%	-11%	18*	-4	i
O=c1cccccc1NN=C1CCCCCC1	2%	-3%	17%	23*	82*	-11%
O=C(NCc1ccco1)c1csc2c1CCCCC2	16%	-14%	8%	22*	19	-1%
CS(=O)(=O)c1cccc(C(=O)Nc2ccc3c(c2)OCCCO3)c1	?	-8%	4%[46.1 µM]	35*	59*	-9%
COc1ccc(CNCc2ccc(C(=O)O)s2)cc1	-1%[46.1 µM]	0%	20%[46.1 µM]	/	/	-7%
Cc1ccc(CSCC(=O)NCc2ccco2)cc1	-11%	-9%	1.4µM*	11	25	i
Cc1ccccc1NC(=O)c1cc2ccccn2n1	/	/	/	52*	67*	/
SMILES	MARV entry inh	Vaccinia Venus	LASV entry inh	Cycloheximide cs	Shiga inhibitor	Vaccinia mCherry
COc1ccc(-c2cc3nc(C)cc(-c4ccc(OC)cc4)n3n2)cc1	/	/	/	4	/	/
O=[N+]([O-])c1cc2c(cc1/C=N\NS(=O)(=O)c1ccccc1)OCO2	?	-9%	-28%	-1	-8	-16%
O=C(NCc1ccncc1)C(=O)N/N=C/c1ccccc1OCc1ccccc1	0%[46.1 µM]	-21%	-5%	27	25	?
Cc1ccc(-c2nn3c(C)nnc3s2)cc1NCc1c(F)cccc1Cl	9.2µM*	0%	?	-3	-9	i
COc1ccc(/C=N/NC(=S)Nc2cccc(C(=O)O)c2)cc1	?	-2%	?	41*	156*	-1%
CC(C)CC(=O)Nc1ccc2c(c1)oc1ccccc12	?	?	?	45*	167*	-12%
COc1ccc(/C(N)=N/OC(=O)c2cc(-c3ccccc3)nc3ccccc23)cc1	-24%	/	-5%	0	-24	/
O=C(Cc1cccs1)Nc1ccc(Cl)c(S(=O)(=O)N2CCOCC2)c1	?	-14%	?	/	/	i
O=c1c2ccccc2nc(-c2ccco2)n1/N=C/c1ccco1	-15%	5%	0%	16*	55	/
Cc1ccc2nc(SC(C)C(=O)N3CC(C)OC(C)C3)[nH]c2c1 (stereo not given)	4%[46.1 µM]	-12%	27%[46.1 µM]	35	33	-12%
Cc1ccc(NC(=S)NNC(=O)c2ccccc2O)c(C)c1	?	-24%	-17%[46.1 µM]	33*	97*	-23%
CCCCSc1nsc(NC(C)=O)n1	-7%	/	6%	43*	171*	/
O=C(O)CCCC(=O)Nc1ccc2c(c1)oc1ccccc12	/	/	/	-2	-4	/
CCc1ccc(S(=O)(=O)Nc2ccc(-c3nc4cccnc4s3)cc2)s1	/	0%	/	36*	60*	19%
CCCC(=O)C1=C(N2CCCC2)CC(C)(C)C(C(=O)OC)C1=O (stereo not given)	2%[46.1 µM]	-5%	11%[46.1 µM]	4	2	i
Oc1ccc(/C(Cc2ccccn2)=N\Nc2ccccc2)c(O)c1	8.9µM*	-21%	?	-1	-5	-27%
COC(=O)c1ccc2c(c1)NC1=C(C(=O)CC(C)(C)C1)C(c1ccncc1)N2 (stereo not given)	?	-4%	-15%	42*	84*	-15%
Cc1ccc(N2C(=O)CC(Sc3ncccn3)C2=O)cc1C (stereo not given)	/	/	/	-1	14	/
CCOc1ccc(OCCn2nnc3ccccc3c2=O)cc1	?	-10%	-17%	37*	59*	-8%
CCOc1ccc(C2c3[nH]c4ccccc4c3CCN2C(=O)CCc2ccccc2)cc1 (stereo not given)	/	14%	?	/	/	i
CCCN(C(=O)c1ccc2c(SCC(=O)O)c3c(nc2c1)CCC3)c1cccc(C)c1	/	4%[7.34 µM]	/	-2	-4	-6%[7.34 µM]
CCOC(=O)c1c(NC(=O)Cc2cccs2)sc2c1CCCC2	?	-28%	?	1	-22	/
COc1ccc(NC(=O)c2ccc3nc[nH]c3c2)cc1	/	/	/	38*	62*	/
CN1CCC(n2cnc(-c3ccc(F)cc3)c2-c2ccnc(Nc3ccccc3)n2)CC1	/	/	16µM*	/	/	/
Cc1ccc(/C=N/NC(=O)Cn2nccc2C)o1	-1%	/	-4%	-3	-3	/
COc1ccc(/C=N/OCC(=O)N2CCCC2)c(OC)c1	?	0%	?	17*	30	i
